Experimental findings from PubChem BioAssay (NCI) are described below.

SMILES strings stand for the structures. The panel holds about 83,000 compounds, 20% with a hit somewhere; the sample as a whole holds those more often.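 Negative percent growth values reflect cell death: -40 means 40% of the cells present at the start died, and -100 means all died.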 Values without a mark were called inactive. Activity calls are given as the source filed them. The calls were made as follows: active = growth percent below 10; inactive = the rest.

Holding throughout (test): NCI-60 one-dose screen, 48 h (100 = growth as untreated, 0 = no growth, -100 = all killed)
Settings in all cases: 10 µM unless noted

The test system of test [1] is HT29 colon.
In test [2] the test system is SNB-75 CNS.
Test [3] has as its system SNB-19 CNS.
For test [4], the system named is U251 CNS.
For test [5], the system named is PC-3 prostate.
Test [6] relates to SK-MEL-5 melanoma.
Test [7] relates to UACC-62 melanoma.
Test [8] concerns LOX IMVI melanoma.
Test [9] deals with SK-MEL-28 melanoma.
Test [10] relates to SK-MEL-2 melanoma.

Regarding `COc1cccc(-c2nn(-c3ccccc3)cc2-c2ccnc(N3CCN(C(=O)c4ccccc4)CC3)c2)c1`, the growth in test [1] is 87.2%; in test [2], 65.9%; in test [3], 85.5%; in test [4], 78.4%; in test [5], 46.6%; in [6], 49.8%. In addition, the growth in test [7] was 62.4%; in [8], 87.5%; in [9], 84.2%; in test [10], 89%.
Take `COc1cc(OC)c(C2C(Cl)C(=O)N2Nc2ncnc3ccccc23)cc1OC` (stereo not given): the growth in test [1] is 112%; in [2] it was 80.5%; in [3], 98.9%; in [4], 91.7%; in [5], 89.6%; in [6] it was 99.3%. Also, the growth was 91.7% in test [7], 45.6% in [8], 105% in test [9] and 121% in [10].
For `N#Cc1nc(-c2ccccc2)oc1S(=O)(=O)N1CCN(CCc2ccccn2)CC1`, the growth in [1] was -5.82% (active); in test [2], 87.2%; in test [3] it was 97.7%; in [4] it was 88%; in [5], 86%; in test [6], 97.6%. The growth was 83.6% in test [7], -79.2% (active) in test [8], 43.6% in test [9] and 108% in test [10].
In the case of `CC(=O)Oc1ccccc1C(=O)Nc1cc(C(C)C)ccc1C`, the growth in test [1] is 91.5%; in [2] it was 26.1%; in test [3], 17.5%; in test [4] it was 10.1%; in [5], 22.1%; in test [6], -31.9% (active). Moreover, the growth in [7] was 16.9%; in test [8] it was 12.4%; in [9] it was 18%; in [10], -22.9% (active).
Consider `O=c1[nH]c2ccc(Cl)cc2cc1CSc1ccccc1Nc1nccc(-c2ccc(Cl)cc2)n1`, for which the growth was 109% in test [1]; 76.6% in [2]; 95% in test [3]; 79.7% in [4]; 69% in test [5]; 95.1% in test [6]. For the same molecule, the growth was 75.9% in test [7], 98.4% in [8], 106% in test [9] and 129% in [10].
On to `NS(=O)(=O)c1ccc(Nc2nc(Nc3ccccc3)nc(-n3nc(-c4ccccc4)cc3-c3ccccc3)n2)cc1`, for which the growth is 4.52% (active) in test [1]; 56.4% in test [2]; 50.1% in test [3]; 33.3% in [4]; 26.7% in test [5]; 39.2% in test [6]. Further, the values for the growth in test [7], in [9] and in test [10] were 54.8%, 54.6% and 56.3%, respectively.
Consider `NS(=O)(=O)c1cccc(Nc2nc(SCC(=O)c3ccc(Br)cc3)nc3ccccc23)c1`, for which the growth is 90.2% in [1]; 10.9% in test [2]; 35.3% in test [3]; 59.7% in test [4]; 36.5% in test [5]; 58.7% in test [6]. Moreover, the growth in [7] is 59.1%; in test [9], 84.4%.
Turning to `COc1ccc(/C=C2\SC(=Nc3cc(C)on3)NC2=O)cc1`, the growth is 108% in [1]; 97% in test [2]; 96.4% in test [3]; 109% in test [4]; 96.7% in test [5]; 99.3% in test [6]. Further, the growth in test [7] was 95.1%; in test [9], 106%.
With `COc1cccc(OC)c1-c1nnn(C)c1C(=S)N1CCN(c2ccc([N+](=O)[O-])cc2Cl)CC1`, the growth in [1] is 104%; in test [2] it was 92.2%; in test [3], 92.7%; in [4] it was 97.9%; in test [5], 54%; in test [6] it was 90.1%. The growth is 69.1% in test [7], 98.3% in [9] and 110% in test [10].
For the molecule `C#Cc1nc(C2=C(C)C(OC(C)=O)/C(=N/OC(C)=O)C2)cs1` (stereo not given), the growth was -14.1% (active) in test [1]; -89% (active) in [2]; 78.4% in test [3]; -13.9% (active) in test [4]; -11.1% (active) in test [5]; 89.7% in test [6]. Besides, the growth in test [7] is 11.3%; in test [9] it was 101%; in test [10], 92.8%.
`C=CCn1c(SCC(=O)c2ccc(Br)cc2)nnc1-c1c[nH]c2ccccc12`: the growth was 104% in test [1]; 106% in [2]; 100% in test [3]; 99.9% in [4]; 78.3% in test [5]; 95.9% in [6]. The growth is 83.1% in test [7] and 96.1% in test [9].
As to `Cn1ccnc1C(=O)/C=C/c1ccc(NC(=O)Nc2ccc(F)cc2)cc1`, the growth in test [1] is 11.7%; in test [2], 39.3%; in test [3] it was 33.9%; in test [4] it was 20.1%; in [5], 53.2%; in test [6], 77.8%. In addition, the values for the growth in test [7], in [9] and in test [10] were 46.3%, 75.5% and 95%, respectively.
Turning to `CCCC(=O)NC(c1cccnc1)c1cc(C)c2cccnc2c1O` (stereo not given), the growth was 21.5% in [1]; 77.5% in test [2]; 61.4% in test [3]; 41.3% in test [4]; 56.9% in [5]; 48.7% in test [6]. The growth is 28.4% in test [7], 40.2% in [8], 42.5% in test [9] and 101% in test [10].
Consider `[Cl][Ru].c1ccc(-c2cc(-c3ccccn3)nc(-c3ccccn3)c2)cc1.c1ccc(-c2ccnc3c2ccc2c(-c4ccccc4)ccnc23)cc1`, for which the growth was -47.6% (active) in test [1]; -20% (active) in test [2]; 12.2% in [3]; -54.8% (active) in test [4]; -7.82% (active) in test [5]; -94.9% (active) in test [6]. In addition, the growth was -68% (active) in test [7], -71.4% (active) in [8], -73.5% (active) in test [9] and -91.6% (active) in test [10].
For `O=c1[nH]c2ccccc2cc1CSc1ccccc1Nc1nccc(-c2ccc(C(F)(F)F)cc2)n1`, the growth in [1] is 56.1%; in test [2], 66.4%; in [3], 59.6%; in test [4] it was 47.5%; in [5], 56.6%; in test [6], 96.2%. For the same molecule, the growth in test [7] is 70.4%; in [8] it was 19.8%; in test [9], 84.9%; in test [10] it was 89.8%.
On to `C/C(=C(/c1ccc(Cl)cc1)c1ccc(OCCN)cc1)c1ccc(C)cc1`, for which the growth in test [1] is 111%; in [2], 94.6%; in test [3], 92.6%; in [4] it was 101%; in test [5], 94.6%; in test [6], 106%. For the same molecule, the growth in test [7] was 88.6%; in [8], 105%; in test [9] it was 99.6%; in test [10], 112%.
On to `C#Cc1nc(C2=C(C)C(=N\O)/C(=N/O)C2)cs1`, for which the growth in [1] was 111%; in [2], 60%; in test [3], 95.6%; in test [4], 103%; in test [5], 90.6%; in test [6], 99%. For the same molecule, the growth in test [7] is 91.8%; in test [9], 111%; in test [10], 108%.
`O=C(CCN1C(=O)/C(=C/c2ccccc2)SC1=S)N1CCOCC1`: the growth is 102% in test [1]; 92.1% in test [2]; 101% in test [3]; 99.9% in [4]; 111% in test [5]; 99.5% in test [6]. Further, the growth is 78.8% in [7], 0.309% (active) in [8], 85.6% in test [9] and 112% in [10].
For the molecule `O=C(O)CCCCCN1C(=O)/C(=C/c2ccc(O)c(O)c2)SC1=S`, the growth in test [1] is 116%; in test [2], 95.1%; in test [3] it was 96.1%; in test [4] it was 103%; in test [5], 117%; in test [6] it was 98.9%. The growth was 96.8% in test [7], 108% in test [8], 102% in [9] and 140% in test [10].
In the case of `Cc1sc2nc(NCc3ccccc3Cl)[nH]c(=O)c2c1C`, the growth is 103% in test [1]; 82.8% in test [2]; 102% in test [3]; 72.9% in test [4]; 73.9% in test [5]; 72.9% in test [6]. The growth in test [7] is 75.8%; in test [8], 68.8%; in [9], 98.6%; in test [10], 106%.
For `N#Cc1nc(-c2ccccc2)oc1S(N)(=O)=O`, the growth in test [1] is 43.8%; in [2], 91.7%; in [3], 95.3%; in test [4] it was 92.6%; in test [5] it was 81.4%; in test [6], 76.2%. The growth is 66.6% in test [7], 10.5% in test [8], 69.5% in test [9] and 84.9% in [10].
Take `NS(=O)(=O)c1cccc(Nc2nc(SCC(=O)c3ccc(Cl)cc3)nc3ccccc23)c1`: the growth in [1] was 88.4%; in [2], 33.6%; in [3] it was 69.6%; in test [4], 46.4%; in test [5], 57.2%; in test [6], 73.5%. The growth is 62.6% in [7], 28.7% in test [8], 89% in [9] and 77.3% in test [10].
Take `c1ccc2c(NCCCn3ccnc3)c3oc4ccccc4c3nc2c1`: the growth was -24% (active) in test [1]; 17.8% in test [2]; 11.9% in test [3]; 17.9% in [4]; 5.76% (active) in [5]; 9.52% (active) in test [6]. Also, the growth in test [7] was -14.9% (active); in test [8], -61.6% (active); in test [9], 9.69% (active); in test [10], -27.2% (active).
For `C#Cc1nc(C2=C(C)C(O)CC2)cs1` (stereo not given), the growth is 118% in test [1]; 96.1% in test [2]; 104% in test [3]; 104% in test [4]; 97.7% in test [5]; 101% in test [6]. The results for the growth in test [7] and in test [9] were 94.2% and 105%, respectively.
For `COc1ccc(/C=N/NC(=O)c2[nH]c3ccc(Br)cc3c2-c2ccccc2)s1`, the growth in test [1] was 0.251% (active); in test [2] it was 26.4%; in test [3], 30.6%; in test [4] it was 30.2%; in [5], 30.9%; in [6], -24.4% (active). Also, the values for the growth in test [7], in test [9] and in test [10] were 42.4%, 63.6% and 43.9%, respectively.
As for `O=C(CSc1nccc(=O)[nH]1)Nc1ccc(-c2nc3ccccc3[nH]2)cc1`, the growth was 109% in [1]; 122% in test [2]; 103% in test [3]; 106% in test [4]; 92.6% in [5]; 99.7% in test [6]. Also, the growth in test [7] was 99.7%; in [8] it was 96.9%; in test [9], 98.9%; in test [10], 107%.
As to `Fc1ccc(-c2cc3nc(C(Cl)Cl)nc(-c4ccc(Cl)cc4)n3n2)cc1`, the growth in [1] was -35% (active); in [2], -2% (active); in [3] it was 6.37% (active); in test [4] it was -58.1% (active); in test [5], 22.8%; in [6], 76.9%. In addition, the growth was 53.1% in test [7], 70.9% in test [8], 11.6% in test [9] and 89.4% in test [10].
For `CCOC(=O)c1c(Nc2ccccc2)nn2c(N)c(C#N)c(-c3ccccc3)nc12`, the growth in test [1] was 92.1%; in test [2], 86.1%; in test [3] it was 89.4%; in test [4], 74.6%; in test [5], 76.5%; in test [6], 86.8%. Further, the growth is 83.4% in [7], 99.4% in test [9] and 92.2% in test [10].
